The results in this text go back to PubChem BioAssay (Tox21).

Values joined by “and” are separate entries in the source; they are usually repeats but may differ in a detail not shown here. Equal entries are not always repeated. Inconclusive results are not listed. A number with no mark means an inactive call. Active and inactive are the calls of the source. The call rests on the fitted dose curve; in most records, active means well fitted activation curve with a large enough effect in the repeat runs; inconclusive means weak or mixed curves; inactive means no such curve, though single readings can be large or run the other way.
On the % scale 0 is the no-effect control and ±100 the full control effect; potency means the concentration at half of the fitted maximal effect.

For the test, the target named is Nuclear receptor subfamily 1 group I member 2 (Rattus norvegicus) (UniProt Q9R1A7). As to the kind of experiment: Rat pregnane X receptor (rPXR) activation by small molecules, qHTS assay (AID 1346983). Further: nearly all actives have a fitted effect of over 20% in size. To be noted: rPXR luciferase reporter cells, One-Glo luminescence, 24 h; max activation: hits give high values. The source says: National Center for Advancing Translational Sciences [NCATS] NIH Chemical Genomics Center [NCGC] U.S. Environmental Protection Agency [EPA] National Institutes of Environmental Health Sciences [NIEHS] National Toxicology Program [NTP] Assay overview: The Pregnane X receptor (PXR), a ligand activated nuclear receptor plays a critical role in the regulation of genes involved in drug metabolism and transporters. PXR binds xenobiotics and when compounds interact with PXR produces enhanced expression of CYP3A genes. In humans PXR activation and CYP3A4 induction can be problematic due to their interactions with co-medicated drugs and decrease their efficacy or increase their own metabolism. However, there are known species-specific differences with regard to PXR activation that should be taken into account when animal PXR data are extrapolated to humans. A cell based rat PXR (rPXR) assay (developed by Puracyp, Inc., CA) was used to assess the activation of rPXR.
Sequence of Nuclear receptor subfamily 1 group I member 2 (Rattus norvegicus) (Q9R1A7 whole entry, looked up): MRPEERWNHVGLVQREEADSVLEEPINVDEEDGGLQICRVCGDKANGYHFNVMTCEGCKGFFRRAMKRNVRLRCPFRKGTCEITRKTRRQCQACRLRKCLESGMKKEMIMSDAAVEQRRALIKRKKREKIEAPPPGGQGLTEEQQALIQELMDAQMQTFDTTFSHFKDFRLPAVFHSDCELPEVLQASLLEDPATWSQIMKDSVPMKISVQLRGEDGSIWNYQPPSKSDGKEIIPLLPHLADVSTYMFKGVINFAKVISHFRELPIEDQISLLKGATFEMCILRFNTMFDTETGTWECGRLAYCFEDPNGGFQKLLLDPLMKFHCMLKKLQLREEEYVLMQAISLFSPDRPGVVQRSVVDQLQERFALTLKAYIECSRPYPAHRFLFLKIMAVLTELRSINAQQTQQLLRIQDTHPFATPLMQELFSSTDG
Assay Protocol Summary: rPXR cells were dispensed at 2,000 per well in 5uL of assay medium into white, solid-bottom 1536-well plates using a Multidrop Combi dispenser (Thermo Scientific). The assay plates were incubated at 37 C for 5hr before transferring 23 nL of test compounds dissolved in DMSO and positive control via Pintool station (Wako). The assay plates were incubated at 37 C for 24 hr. Then 5ul One-Glo assay reagent (Promega) was added to each plate by a Flying Reagent Dispenser (FRD, Aurora Discovery) and following 30 min incubation at room temperature, luciferase activity was quantified on a ViewLux plate reader (Perkin Elmer).
Take `CC(=O)[C@H]1CC[C@H]2[C@@H]3CC=C4C[C@@H](O)CC[C@]4(C)[C@H]3CC[C@]12C`: the max activation was -3.68%.

Turning to `Cc1ccc(S(=O)(=O)O)cc1C`, the max activation was -0.712%. For the molecule `CC1(C)C(C=C(Cl)Cl)C1C(=O)OCc1cccc(Oc2ccccc2)c1` (stereo not given), the max activation was 4.94%. `Cc1ccc(/C(=C\CN2CCCC2)c2ccccn2)cc1`: the max activation was -1.02%. As to `CN(Cc1cnc2nc(N)nc(N)c2n1)c1ccc(C(=O)N[C@@H](CCC(=O)O)C(=O)O)cc1`, the max activation is -6.01%.

For `C=C[C@H]1CN2CC[C@H]1C[C@@H]2[C@@H](O)c1ccnc2ccc(OC)cc12`, the max activation is -2.45%. On the same count and under the same terms, then `COc1cc([C@H]2Oc3cc([C@H]4Oc5cc(O)cc(O)c5C(=O)[C@@H]4O)ccc3O[C@@H]2CO)ccc1O`, with -6.88%; and `C[C@]12CC[C@@H]3c4ccc(O)cc4CC[C@H]3[C@@H]1CC[C@@H]2O`, with -1.66%; and `O=C(O)COCCN1CCN(C(c2ccccc2)c2ccc(Cl)cc2)CC1` (stereo not given), with 1.59%. As for `O=C(O)c1cc(=O)[nH]c(=O)[nH]1`, the max activation is -3.14%. Take `CC(=O)Oc1c(C)c(C)c2c(c1C)CC[C@@](C)(CCC[C@H](C)CCC[C@H](C)CCCC(C)C)O2`: the max activation was -0.642% and -1.19%.

As for `OC[C@H]1O[C@@H]2O[C@H]3[C@H](O)[C@@H](O)[C@@H](O[C@H]4[C@H](O)[C@@H](O)[C@@H](O[C@H]5[C@H](O)[C@@H](O)[C@@H](O[C@H]6[C@H](O)[C@@H](O)[C@@H](O[C@H]7[C@H](O)[C@@H](O)[C@@H](O[C@H]1[C@H](O)[C@H]2O)O[C@@H]7CO)O[C@@H]6CO)O[C@@H]5CO)O[C@@H]4CO)O[C@@H]3CO`, the max activation is -2.41%. Turning to `CCCCCCCC/C=C\CCCCCCCC(=O)O`, the max activation was -0.693%. Still for that read-out and setting: then `IC(I)I`, with -1.04%; and `Cc1ccc(S(=O)(=O)NCl)cc1`, with 4.18%; and `OC[C@@H](O)[C@@H](O[C@@H]1O[C@H](CO)[C@H](O)[C@H](O)[C@H]1O)[C@H](O)[C@@H](O)CO`, with -8.22%. As to `NCCN`, the max activation was -1.7%. For the molecule `CCCCCCCCCCC(CO)CCCCCCCC` (stereo not given), the max activation was -1.75%. The same measure, in the same setting: next, `CNC[C@H](O)c1ccc(O)c(O)c1`: 1.67%.

As for `C=C[C@@]1(C)CC(=O)[C@]2(O)[C@@]3(C)[C@@H](O)CCC(C)(C)[C@@H]3[C@H](O)[C@H](OC(C)=O)[C@@]2(C)O1`, the Potency was 5.01 µM (active). In the case of `CCC(Cc1c(I)cc(I)c(N)c1I)C(=O)O` (stereo not given), the max activation is -1.5%. Turning to `O=Cc1ccccc1C=O`, the max activation is 5.06%.

Take `CCc1cccc2c3c([nH]c12)C(CC)(CC(=O)O)OCC3` (stereo not given): the max activation is 1.85%. In the case of `CC/C=C\C/C=C\C/C=C\CCCCCCCC(=O)O`, the max activation was -1.32%. On the same count and under the same terms, then `CC(C)[C@@H]1CC[C@@H](C)CC1=O`, with -3.74%; and `FC(F)(F)C(Cl)Br` (stereo not given), with -0.375%; and `C=C[C@H]1CN2CC[C@H]1C[C@H]2[C@H](O)c1ccnc2ccc(OC)cc12`, with -0.698%. For the molecule `CC1(C)O[C@@H]2C[C@H]3[C@@H]4C[C@H](F)C5=CC(=O)C=C[C@]5(C)[C@@]4(F)[C@@H](O)C[C@]3(C)[C@]2(C(=O)CO)O1`, the Potency is 11.2 µM (active).

`CC(C)[N+](C)(CCOC(=O)C1c2ccccc2Oc2ccccc21)C(C)C`: the max activation was 0.826%. Regarding `CC[C@]12CCCN3CCc4c(n(c5ccccc45)[C@@](O)(C(=O)OC)C1)[C@@H]32`, the max activation is 1.48%. For `NC[C@H](O)c1ccc(O)c(O)c1`, the max activation was -0.838%. As for `CC/C(=C(/CC)c1ccc(O)cc1)c1ccc(O)cc1`, the max activation is 5.39%.

Regarding `CN(C)/N=N/c1nc[nH]c1C(N)=O`, the max activation is -1.32%. On to `C/C=C/C(=O)N(CC)c1ccccc1C`, for which the max activation was -1.94%. For the molecule `C[C@]12C=CC(=O)C=C1CC[C@H]1[C@@H]3C[C@@H](O)[C@](O)(C(=O)CO)[C@@]3(C)C[C@H](O)[C@@]12F`, the max activation was -5.29%.
